# Experimental data taken from PubChem BioAssay AID1986 (Sanford-Burnham Center for Chemical Genomics, 2009).
# In all, about 290,000 compounds went through this assay and about 890 (0.31%) were called active. This is one part of a sample in which actives are shown more often than they occur. Cut-off read from the data, not from the text of the source: active = inhibition mostly above about 52% (no sharp cut-off); inactive = mostly below about 76%.
# Test: cell-free HIV fusion peptide-binding blockers – biochemical, uHTS, fluorescence dequenching, primary screen (AID 1986)
# Conditions: 30 min, stronger effect = higher value
# [1] = measured here: repeat confirmation average inhibition, at 18.6 µM
Compound,inhibition (at 20 µM),inhibition [1] [%]
Cc1cc[n+](-c2[nH]c(=O)sc2/C=N/N=C(\[O-])c2ccccc2)cc1C,116% (active),93.6
Cc1ccc(Cc2c(C)[nH]c(=S)[nH]c2=O)cc1,0.1% (inactive),–
O=C(c1cc(-c2ccco2)nn1-c1cccc(Cl)c1)N1CCCCC1,15% (inactive),–
Cc1ccc(/C=N/N=C/c2ccc(C)cc2)cc1,0.6% (inactive),–
COc1ccccc1N1C(C)=CC(=C(C#N)c2nc3ccccc3s2)C=C1C,26.5% (inactive),–
O=C(O)c1ccc(COc2ccccc2/C=C2/NC(=O)N(c3cccc(Cl)c3)C2=O)cc1,53.3% (active),–
CC(/C=C1\SC(=S)N(NC(=O)c2ccc(C)cc2)C1=O)=C\c1ccccc1,6.4% (inactive),–
NC(=O)c1c(NC(=O)c2ccccc2F)sc2c1CCCC2,-0.3% (inactive),–
N#Cc1cccn1-c1nccs1,-0.8% (inactive),–
CN(/C=C/C(=C\C=[N+](C)c1ccccc1)OCCCS(=O)(=O)[O-])c1ccccc1,24.5% (inactive),–
CC(C)CSC1=NSC2=NC(=O)/C(=C\c3coc4ccccc4c3=O)C(=N)N12,148% (inactive),–
CCN(c1ccccc1)S(=O)(=O)c1ccc(OCC(=O)Nc2cc(C)on2)cc1,-4% (inactive),–
Cc1cc(O)c(C=Nc2ccc(N3CCOCC3)cc2)c(C)c1Cl,80.4% (active),73.9
CC1CCN(S(=O)(=O)c2ccc(C(=O)OC(C)C(=O)NC3CCCCC3C)cc2)CC1 (stereo not given),20% (inactive),–
CCCCc1nc2cc(C(=O)N3CCNC(=O)C3)ccc2o1,0.8% (inactive),–
CC1CC(=O)c2c(cc3c(-c4c(O)cc(O)c5c(O)c6c(cc45)OC(C)CC6=O)c(O)cc(O)c3c2O)O1 (stereo not given),56.7% (active),–
COc1ccc(C2(C(=O)NCCCN(C)C)CCOCC2)cc1,2.4% (inactive),–
O=C(CCN1C(=O)S/C(=C/c2ccccc2)C1=O)Nc1ccc(C(=O)O)c(O)c1,29.4% (inactive),–
O=C(NC(=S)NC1CCSC1=O)c1ccc([N+](=O)[O-])cc1 (stereo not given),-1.4% (inactive),–
CCOC(=O)C(NC(=O)CC)(Nc1ccc(S(=O)(=O)Nc2cc(C)on2)cc1)C(F)(F)F (stereo not given),59.8% (active),–
Cc1ccc(C(=O)C2=C(O)C(=O)N(Cc3ccco3)C2c2cccc(Cl)c2)o1 (stereo not given),25.7% (inactive),–
Cc1ccc(-c2c(C#N)c(N)n(-c3ccc(C)cc3)c(=O)c2C#N)cc1,3.9% (inactive),–
COCCN(C(=O)Nc1ccc(OC)cc1OC)C1CCN(C(C)C)CC1,-0.7% (inactive),–
CCC1=NN2C(=N)/C(=C\c3ccc(SCc4ccco4)o3)C(=O)N=C2S1,-2.8% (inactive),–
COc1ccc(/C=N\NS(=O)(=O)c2ccc(Br)cc2)cc1COc1ccccc1[N+](=O)[O-],-1.1% (inactive),–

Compound,inhibition (at 20 µM),inhibition [1] [%]
c1ccc(Oc2ccc(-n3cnnn3)cc2)cc1,-0.6% (inactive),–
O=C(O)C(Cc1ccccc1)N1C(=O)/C(=C/c2cccs2)SC1=S (stereo not given),17.7% (inactive),–
Cc1cccc2c(N=Nc3ccccc3)c(O)[nH]c12,52.7% (active),60.4
O=C(CSc1n[nH]c(=O)[nH]c1=O)NC1CCCCC1,-0.2% (inactive),–
Cc1ccc(N=Cc2c(O)n(-c3nccs3)c(=O)c3ccccc23)c(C)c1,75.3% (active),103
Cc1ccc(C)c(S(=O)(=O)NCCCn2ccnc2)c1,-0.3% (inactive),–
CC(=O)CC(c1ccc([N+](=O)[O-])cc1)c1c(O)c2ccccc2oc1=O (stereo not given),3.8% (inactive),–
Cc1nnc(SCC(=O)N2CCN(c3ccccc3)CC2)n(N)c1=O,0.4% (inactive),–
Cc1ccc(N=C2NC(=O)/C(=C\c3cccs3)S2)cc1C,1.6% (inactive),–
Cc1cc(/C=C(/C#N)c2nc3ccccc3[nH]2)c(C)n1-c1ccccc1C(=O)O,9.7% (inactive),–
Cc1ccc(S(=O)(=O)N(CC(=O)Nc2ccccc2C(=O)O)c2cccc(Cl)c2C)cc1,52% (active),–
Cc1cccc(Nc2nc(C)cc(C)n2)c1,1.1% (inactive),–
CC1=CC(=C(C#N)c2nc3ccccc3s2)C=C(C)N1c1ccc(F)cc1F,22.6% (inactive),–
COc1cc(OC)c(/C=N/n2c(C)nnc2C)c(OC)c1,-1.2% (inactive),–
CCOc1cc(/C=C2/C(=O)ON=C2C)ccc1O,33.7% (inactive),–
COc1ccc(C2CC(c3c(-c4ccccc4)c4cc(Cl)ccc4[nH]c3=O)=NN2C(=O)CCC(=O)O)cc1 (stereo not given),15.1% (inactive),–
CCOC(=O)N/N=C/c1ccc(OCCSc2ccc(Cl)cc2)c(OC)c1,6.5% (inactive),–
NC1=NC[C@H](CC2CCCCC2)N1CCc1cc(C(F)(F)F)cc(C(F)(F)F)c1,0.6% (inactive),–
O=c1/c(=C\c2cccn2-c2ccccc2)sc2nc3ccccc3n12,3.1% (inactive),–
O=C(COC(=O)c1ccc2c(c1)C(=O)N(Cc1ccco1)C2=O)NCC(F)(F)F,1.5% (inactive),–
O=C(OCCN1C(=O)c2cccc3c(N4CCOCC4)ccc(c23)C1=O)c1ccccc1Cl,151% (inactive),–
CC1(C)CC(NCc2cccc([N+](=O)[O-])c2)CC(C)(C)N1,-1.8% (inactive),–
COc1ccc(OC)c(CCNC(=O)c2ccc3c(c2)N(Cc2ccc(F)cc2)CCS3)c1,-0.6% (inactive),–
N#CC1=C(N)SC(N)=C(C#N)C1c1ccc(C(F)(F)F)cc1,18.6% (inactive),–
CN(C)/C=c1\sc2c(C#N)cc(C(=O)c3ccc(Br)cc3)n2c1=O,3.8% (inactive),–

Compound,inhibition (at 20 µM),inhibition [1] [%]
Cc1ccc(S(=O)(=O)Cc2cn3cccnc3n2)cc1,-2.2% (inactive),–
Cc1[nH]n(-c2ncc(-c3ccc(Cl)cc3)s2)c(=O)c1C(c1ccc(Cl)cc1)C(C#N)C#N (stereo not given),48.5% (inactive),–
O/C(=C\c1nc2ccccc2[nH]1)c1cccs1,14.3% (inactive),–
CCOC(=O)c1ccc(N2C(=O)c3n[nH]c(-c4ccco4)c3C2c2ccc([N+](=O)[O-])cc2)cc1 (stereo not given),60.1% (active),–
Cc1ccc(-c2nc3sc(C#N)c(N)n3c(=O)c2C#N)cc1,59.9% (active),52.2
O=C(O)c1ccc(/C=C/c2nc3sc4c(c3c(=O)[nH]2)CCC4)cc1,33.6% (inactive),–
COc1ccccc1C(=O)C1CCCN(C(=O)c2cnn(C(C)C)c2)C1 (stereo not given),-0.2% (inactive),–
Cc1cc(-n2c(C)cc(C(=O)CSc3ccc4c(c3)OCCO4)c2C)no1,2.6% (inactive),–
O=C(N=Nc1c(O)[nH]c2ccccc12)c1ccc(CN2CCOCC2)cc1,-1.7% (inactive),–
O=C(CC1Nc2cccc3cccc(c23)NC1=O)Nc1ccc(F)cc1 (stereo not given),59.6% (inactive),-0.8
COc1ccc(OC)c(CNC(=O)CCSCc2ccc(F)cc2Cl)c1,0% (inactive),–
O=C(O)c1ccccc1NS(=O)(=O)c1cccc(C(F)(F)F)c1,7.8% (inactive),–
CCCCCCn1c(=O)[nH]c2nc3cc(N)c(C)cc3nc2c1=O,38.8% (inactive),–
CCCN(CCC)c1nc2c(C)cccn2c(=O)c1/C=C1/SC(=S)N(Cc2ccco2)C1=O,49.5% (inactive),–
NC(=O)CC1Nc2cccc3cccc(c23)NC1=O (stereo not given),57.4% (active),–
O=C(CN1C(=O)/C(=C\c2ccco2)SC1=S)Nc1ccc(O)cc1C(=O)O,75.1% (active),–
Cc1cc(C)n2nc(C(=O)N/N=C/c3ccco3)nc2n1,-0.3% (inactive),–
CN(C)/N=C/c1c(O)ccc2ccccc12,-5.1% (inactive),–
CCc1ccc2[nH]c3nc(SCc4nnc(-c5ccc(C)cc5)o4)nnc3c2c1,1.4% (inactive),–
CC(C)(C)OC(=O)N1CCC(c2cc(=O)n3[nH]c(-c4ccc(Cl)cc4)cc3n2)CC1,-1.3% (inactive),–
COc1ccc(C)cc1S(=O)(=O)NC1CCCCCC1,-1.6% (inactive),–
COC(=O)Cn1c2ccc(OC)cc2c2nc3ccccc3nc21,9.1% (inactive),–
N#C/C(=C/c1ccccc1OCc1ccc(F)cc1)c1ccc(C(=O)O)cc1,31% (inactive),–
CCOc1ccc(NC(=O)C2CSC(c3ccncc3)=N2)cc1 (stereo not given),1.2% (inactive),–
O=C(Nc1ccncc1)C1CC1c1ccccc1 (stereo not given),-0.2% (inactive),–

Compound,inhibition (at 20 µM),inhibition [1] [%]
Oc1c(/C=N/c2ccccn2)sc2ccccc12,6.4% (inactive),–
CCN(CC)c1ccc(/C=C(\C#N)c2nc(-c3cccs3)c(NC(C)=O)s2)cc1,122% (active),–
CCc1cc[n+](-c2nc3ccccc3nc2[N-]S(=O)(=O)c2ccc(Br)s2)cc1,96.6% (active),–
C=CCN1C=CC(=C/C=C(/C#N)C(=O)OCC)C=C1,-0.9% (inactive),–
O=Cc1ccc(-c2nc3ccccc3s2)o1,1.2% (inactive),–
O=[N+]([O-])c1ccc(/C=C/C2=NN(c3ccccc3)C(c3ccco3)C2)o1 (stereo not given),18.7% (inactive),–
CCS(=O)(=O)C1=NN2C(=N)/C(=C\c3ccc(OC(=O)c4ccco4)c(OC)c3)C(=O)N=C2S1,34.9% (inactive),–
COc1ccc2c(c1OC)C[N+]1([O-])CCc3cc4c(cc3C1C2)OCO4 (stereo not given),-1.5% (inactive),–
CCn1ncc(Cl)c1C(=O)Nc1cc([N+](=O)[O-])ccc1OC,0.4% (inactive),–
CCOc1cc(CNCCCN2CCOCC2)cc(Br)c1OCc1ccccc1Cl,0.9% (inactive),–
O=[N+]([O-])c1ccc(S(=O)(=O)Nc2nc3ccccc3nc2Nc2ccccc2)cc1,1% (inactive),–
O=C(O)C(Cc1ccccc1)n1cccc1 (stereo not given),1.2% (inactive),–
O=C1/C(=C/c2ccncc2)SC(=S)N1N1CCOCC1,-1.3% (inactive),–
Cc1ccc2c(nc3s/c(=C/c4cccs4)c(=O)n32)c1C,-1.1% (inactive),–
O=C(Nc1cccc(OCC(=O)N2CCOCC2)c1)c1ccc(C(F)(F)F)cc1,1.4% (inactive),–
COc1ccc(C(=O)NC2CCCCCC2)cc1OC1CCN(C(C)=O)CC1,0% (inactive),–
CC(Oc1ccccc1)C(=O)NNC(=O)c1cccs1 (stereo not given),-0.2% (inactive),–
CCOc1cc(/C=C2/C(=O)ON=C2C)cc(Br)c1O,57.8% (active),51.8
O=C(CCN1C(=O)c2ccc([N+](=O)[O-])cc2C1=O)Nc1nccs1,-0.3% (inactive),–
COc1ccccc1NC(=O)C(C)OC(=O)C1CC(=O)N(c2ccc3c(c2)OCCO3)C1 (stereo not given),1.1% (inactive),–
COc1ccccc1C(=O)N/C(=C/c1ccc(Br)cc1)C(=O)NCCO,7.1% (inactive),–
COc1ccc2nc(C)cc(NCc3cccc(C(F)(F)F)c3)c2c1,-0.7% (inactive),–
O=C(O)C1Nc2c(Cl)cc(Cl)cc2C2C=CCC12 (stereo not given),80.1% (active),–
